# Data taken from the supplement of paper PMC10849652.
# Of roughly 8,800 targets only a part is listed; those with a hit were picked by preference. About 0.5% of all pairs of compound and target were hits. Values without a mark were called inactive.
# Tests used:
# Assay in all cases: log2 fold change, soluble protein after heating vs DMSO (PISA); higher = thermal stabilisation; K562 lysate, 10 uM; active = over 0.2 and 3.5 SD of the protein, either way, in both replicates (recomputed)
# nilotinib = compound: Cc1cn(-c2cc(NC(=O)c3ccc(C)c(Nc4nccc(-c5cccnc5)n4)c3)cc(C(F)(F)F)c2)cn1 [nilotinib]
# Outline: (§1)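 Thermal stability, expressed as log-two fold change relative to solvent controls, is given from duplicates. Crude K562 extract in PBS pH 7.4 with 1 mM MgCl2, at 1 mg/mL protein, was treated with 10 μM compound for 30 min and heated in aliquots for 3 min across 48°C-58°C. After pooling, adjustment to 0.5% NP-40 at 4°C and centrifugation at 21,000xg for 90 min, supernatant protein was measured by TMTpro 16plex LC-MS/MS with channel sums equalised.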
# [1] = compound: Cc1nc(Nc2n[nH]c3c2CN(C(=O)N[C@H](CN(C)C)c2ccccc2)C3(C)C)c2sccc2n1
# Outline: as §1
# dasatinib = compound: Cc1nc(Nc2ncc(C(=O)Nc3c(C)cccc3Cl)s2)cc(N2CCN(CCO)CC2)n1 [dasatinib]
# Outline: as §1
# [2] = compound: Cc1ncc(-c2ccnc(Nc3ccc(S(C)(=O)=O)cc3)n2)n1C(C)C
# Outline: as §1
# [3] = compound: Cn1cc(-c2ccc3c(c2)CCN3C(=O)Cc2cccc(C(F)(F)F)c2)c2c(N)ncnc21
# Outline: as §1
# quisinostat = compound: Cn1cc(CNCC2CCN(c3ncc(C(=O)NO)cn3)CC2)c2ccccc21 [quisinostat]
# Outline: as §1
# tipifarnib = compound: Cn1cncc1[C@@](N)(c1ccc(Cl)cc1)c1ccc2c(c1)c(-c1cccc(Cl)c1)cc(=O)n2C [tipifarnib]
# Outline: as §1
# [4] = compound: NC(=O)Nc1cc(-c2cccc(F)c2)sc1C(=O)N[C@H]1CCCNC1
# Outline: as §1
# [5] = compound: NC(=O)c1cnc(N[C@@H]2CCCC[C@@H]2N)nc1Nc1cccc(-n2nccn2)c1
# Outline: as §1
# [6] = compound: NC1(c2ccc(-c3nc4ccn5c(=O)[nH]nc5c4cc3-c3ccccc3)cc2)CCC1
# Outline: as §1
# Sequence of UniProt Q9UL25 (Q9UL25 whole entry, looked up): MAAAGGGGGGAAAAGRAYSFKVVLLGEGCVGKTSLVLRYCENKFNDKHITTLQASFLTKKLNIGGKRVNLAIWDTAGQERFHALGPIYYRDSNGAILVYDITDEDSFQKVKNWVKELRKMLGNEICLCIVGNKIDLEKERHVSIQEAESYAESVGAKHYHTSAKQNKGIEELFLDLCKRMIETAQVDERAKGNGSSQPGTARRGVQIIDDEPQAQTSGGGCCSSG
# Sequence of UniProt Q53S08 (Q53S08 whole entry, looked up): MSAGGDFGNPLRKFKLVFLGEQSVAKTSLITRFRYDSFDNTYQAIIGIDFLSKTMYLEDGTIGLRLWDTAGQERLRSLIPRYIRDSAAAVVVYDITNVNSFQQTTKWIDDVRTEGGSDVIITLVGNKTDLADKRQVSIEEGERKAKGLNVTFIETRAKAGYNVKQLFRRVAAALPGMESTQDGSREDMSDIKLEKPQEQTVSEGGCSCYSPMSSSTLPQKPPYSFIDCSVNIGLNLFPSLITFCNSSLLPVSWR
# Sequence of UniProt Q86U06 (Q86U06 whole entry, looked up): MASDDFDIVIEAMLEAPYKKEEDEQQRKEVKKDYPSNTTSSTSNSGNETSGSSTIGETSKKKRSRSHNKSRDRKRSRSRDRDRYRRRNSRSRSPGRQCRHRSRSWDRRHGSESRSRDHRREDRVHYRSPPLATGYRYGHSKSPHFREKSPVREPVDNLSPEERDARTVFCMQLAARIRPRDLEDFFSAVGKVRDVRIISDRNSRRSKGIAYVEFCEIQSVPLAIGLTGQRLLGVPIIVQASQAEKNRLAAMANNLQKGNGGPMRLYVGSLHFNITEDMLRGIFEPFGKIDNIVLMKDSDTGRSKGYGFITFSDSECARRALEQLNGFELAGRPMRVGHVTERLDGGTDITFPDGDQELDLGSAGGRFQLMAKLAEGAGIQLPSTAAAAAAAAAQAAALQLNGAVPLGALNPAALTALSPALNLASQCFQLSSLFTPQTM
# Sequence of UniProt Q9BXT8 (Q9BXT8 whole entry, looked up): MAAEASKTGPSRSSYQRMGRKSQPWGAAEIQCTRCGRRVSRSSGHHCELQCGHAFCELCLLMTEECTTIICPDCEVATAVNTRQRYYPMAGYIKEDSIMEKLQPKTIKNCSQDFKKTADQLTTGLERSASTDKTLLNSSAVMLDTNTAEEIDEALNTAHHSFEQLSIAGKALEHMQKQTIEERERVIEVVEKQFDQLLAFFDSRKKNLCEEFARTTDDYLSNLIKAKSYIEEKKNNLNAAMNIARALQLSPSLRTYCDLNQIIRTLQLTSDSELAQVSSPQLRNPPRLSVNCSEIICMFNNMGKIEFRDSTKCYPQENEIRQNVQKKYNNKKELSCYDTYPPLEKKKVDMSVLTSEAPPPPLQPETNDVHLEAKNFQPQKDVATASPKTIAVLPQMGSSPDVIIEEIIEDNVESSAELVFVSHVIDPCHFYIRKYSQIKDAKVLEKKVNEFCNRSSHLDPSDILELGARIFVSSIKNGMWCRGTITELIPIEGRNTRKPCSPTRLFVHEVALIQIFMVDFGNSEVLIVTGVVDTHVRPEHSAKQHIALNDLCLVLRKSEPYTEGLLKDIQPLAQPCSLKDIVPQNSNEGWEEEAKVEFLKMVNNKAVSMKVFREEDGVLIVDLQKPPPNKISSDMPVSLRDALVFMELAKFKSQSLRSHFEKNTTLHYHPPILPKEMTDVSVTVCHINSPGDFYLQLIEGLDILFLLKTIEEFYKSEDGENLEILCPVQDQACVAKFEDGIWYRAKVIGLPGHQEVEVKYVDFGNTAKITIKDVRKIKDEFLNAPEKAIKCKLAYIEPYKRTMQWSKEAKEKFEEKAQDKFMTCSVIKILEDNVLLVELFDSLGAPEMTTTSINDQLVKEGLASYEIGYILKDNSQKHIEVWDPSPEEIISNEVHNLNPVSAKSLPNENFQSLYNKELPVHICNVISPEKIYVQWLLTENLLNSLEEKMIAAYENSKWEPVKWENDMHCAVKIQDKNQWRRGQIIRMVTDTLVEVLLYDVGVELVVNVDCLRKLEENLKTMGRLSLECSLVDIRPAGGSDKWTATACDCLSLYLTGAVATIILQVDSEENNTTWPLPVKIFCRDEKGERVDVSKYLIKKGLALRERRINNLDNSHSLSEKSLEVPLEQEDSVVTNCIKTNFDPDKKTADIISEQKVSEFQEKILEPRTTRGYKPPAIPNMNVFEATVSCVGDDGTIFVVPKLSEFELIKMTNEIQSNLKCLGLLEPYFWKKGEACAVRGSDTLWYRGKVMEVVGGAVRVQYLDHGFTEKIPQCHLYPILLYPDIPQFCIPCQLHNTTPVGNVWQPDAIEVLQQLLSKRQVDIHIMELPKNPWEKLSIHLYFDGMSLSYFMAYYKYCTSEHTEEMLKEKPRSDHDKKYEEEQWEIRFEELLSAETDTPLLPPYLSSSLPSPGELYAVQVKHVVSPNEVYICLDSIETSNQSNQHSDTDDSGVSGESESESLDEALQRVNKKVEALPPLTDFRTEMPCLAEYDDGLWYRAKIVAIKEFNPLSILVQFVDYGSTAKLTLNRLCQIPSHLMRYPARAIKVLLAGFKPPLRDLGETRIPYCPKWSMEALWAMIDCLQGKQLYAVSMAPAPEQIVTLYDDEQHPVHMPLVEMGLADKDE
# Sequence of UniProt P53805 (P53805 whole entry, looked up): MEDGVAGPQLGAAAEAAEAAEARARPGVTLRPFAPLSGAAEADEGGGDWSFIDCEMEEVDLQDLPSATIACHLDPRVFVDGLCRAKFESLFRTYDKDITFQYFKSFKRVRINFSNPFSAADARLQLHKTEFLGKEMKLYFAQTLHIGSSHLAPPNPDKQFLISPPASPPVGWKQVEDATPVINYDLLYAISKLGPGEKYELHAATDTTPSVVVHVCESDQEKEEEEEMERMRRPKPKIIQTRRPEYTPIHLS
# Sequence of UniProt P23921 (P23921 whole entry, looked up): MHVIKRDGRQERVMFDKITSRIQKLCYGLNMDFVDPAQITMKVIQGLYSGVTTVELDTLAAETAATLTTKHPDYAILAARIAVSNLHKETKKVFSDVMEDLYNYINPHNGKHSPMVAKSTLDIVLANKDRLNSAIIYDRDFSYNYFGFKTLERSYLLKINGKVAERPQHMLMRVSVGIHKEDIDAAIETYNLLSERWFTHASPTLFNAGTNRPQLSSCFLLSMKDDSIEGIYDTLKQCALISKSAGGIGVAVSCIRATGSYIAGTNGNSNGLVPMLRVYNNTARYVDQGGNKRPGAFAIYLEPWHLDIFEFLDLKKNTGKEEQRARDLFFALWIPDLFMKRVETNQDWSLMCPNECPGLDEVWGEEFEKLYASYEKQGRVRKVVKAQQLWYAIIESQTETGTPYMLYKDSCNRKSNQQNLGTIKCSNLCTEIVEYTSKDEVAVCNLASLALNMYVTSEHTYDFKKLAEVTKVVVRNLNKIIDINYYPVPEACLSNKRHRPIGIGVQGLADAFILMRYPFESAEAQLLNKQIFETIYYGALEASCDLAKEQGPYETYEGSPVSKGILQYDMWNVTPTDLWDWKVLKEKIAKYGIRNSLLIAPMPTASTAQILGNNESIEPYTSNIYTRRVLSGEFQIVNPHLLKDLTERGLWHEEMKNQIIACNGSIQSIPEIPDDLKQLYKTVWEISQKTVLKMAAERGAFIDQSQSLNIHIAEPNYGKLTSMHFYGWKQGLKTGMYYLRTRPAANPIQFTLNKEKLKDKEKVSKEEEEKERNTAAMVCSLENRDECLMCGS
# Sequence of UniProt Q5XPI4 (Q5XPI4 whole entry, looked up): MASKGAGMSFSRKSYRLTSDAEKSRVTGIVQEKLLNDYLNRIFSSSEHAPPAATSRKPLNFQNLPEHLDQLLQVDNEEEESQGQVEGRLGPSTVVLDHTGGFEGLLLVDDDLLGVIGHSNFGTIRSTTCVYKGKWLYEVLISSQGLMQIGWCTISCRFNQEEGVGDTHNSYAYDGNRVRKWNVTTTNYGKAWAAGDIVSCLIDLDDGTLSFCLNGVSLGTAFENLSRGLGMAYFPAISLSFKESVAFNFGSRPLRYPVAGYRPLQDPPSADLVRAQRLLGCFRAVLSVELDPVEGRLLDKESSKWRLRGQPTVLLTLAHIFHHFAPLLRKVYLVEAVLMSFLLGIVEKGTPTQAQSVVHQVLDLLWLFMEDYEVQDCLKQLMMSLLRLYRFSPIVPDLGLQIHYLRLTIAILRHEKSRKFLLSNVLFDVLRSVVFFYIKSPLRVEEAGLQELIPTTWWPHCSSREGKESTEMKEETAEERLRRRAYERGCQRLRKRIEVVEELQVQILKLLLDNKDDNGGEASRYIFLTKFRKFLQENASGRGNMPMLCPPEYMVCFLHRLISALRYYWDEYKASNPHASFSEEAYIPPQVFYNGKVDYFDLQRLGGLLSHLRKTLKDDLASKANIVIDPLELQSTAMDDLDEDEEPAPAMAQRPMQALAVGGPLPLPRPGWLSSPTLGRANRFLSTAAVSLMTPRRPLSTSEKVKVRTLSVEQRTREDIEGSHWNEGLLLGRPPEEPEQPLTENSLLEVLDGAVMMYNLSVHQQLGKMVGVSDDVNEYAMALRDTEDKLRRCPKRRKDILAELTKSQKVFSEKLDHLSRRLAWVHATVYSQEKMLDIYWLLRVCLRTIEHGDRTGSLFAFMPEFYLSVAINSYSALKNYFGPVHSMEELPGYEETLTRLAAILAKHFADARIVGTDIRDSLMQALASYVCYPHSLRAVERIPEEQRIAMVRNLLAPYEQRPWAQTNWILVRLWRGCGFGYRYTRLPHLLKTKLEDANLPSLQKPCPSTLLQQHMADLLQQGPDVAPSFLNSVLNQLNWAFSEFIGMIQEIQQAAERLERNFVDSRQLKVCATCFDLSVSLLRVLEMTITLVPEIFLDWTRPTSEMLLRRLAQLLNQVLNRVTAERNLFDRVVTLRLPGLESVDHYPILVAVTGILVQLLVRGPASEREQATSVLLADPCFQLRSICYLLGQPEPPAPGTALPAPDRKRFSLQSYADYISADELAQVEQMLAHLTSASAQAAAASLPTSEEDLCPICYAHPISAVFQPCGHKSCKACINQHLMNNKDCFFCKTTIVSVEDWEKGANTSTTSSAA
# Sequence of UniProt Q9Y225 (Q9Y225 whole entry, looked up): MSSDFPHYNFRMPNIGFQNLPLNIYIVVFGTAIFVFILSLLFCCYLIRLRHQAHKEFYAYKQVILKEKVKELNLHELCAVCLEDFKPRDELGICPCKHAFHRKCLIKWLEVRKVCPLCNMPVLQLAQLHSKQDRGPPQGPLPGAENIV
Target,log2 fold change (nilotinib),log2 fold change [1],log2 fold change (dasatinib),log2 fold change [2],log2 fold change [3],log2 fold change (quisinostat),log2 fold change (tipifarnib),log2 fold change [4],log2 fold change [5],log2 fold change [6]
RRM1 (UniProt P23921),-0.003,0.008,-0.026,0.001,0.016,-0.018,0.007,0.016,-0.002,-0.038
RINT1 (UniProt Q6NUQ1),0.043,0.075,-0.115,0.028,0.012,-0.029,-0.044,0.071,0.001,-0.014
RAB21 (UniProt Q9UL25),0.069,-0.036,0.043,-0.017,-0.022,-0.023,-0.051,0.019,-0.017,-0.007
RAB8B (UniProt Q92930),-0.136,-0.011,-0.038,-0.033,-0.096,-0.035,0.075,0.019,0.099,0.029
RCAN1 (UniProt P53805),-0.457 (active),0.008,0.023,-0.055,0.038,-0.217,0.131,0.117,0.088,0.036
RAB6D (UniProt Q53S08),-0.028,-0.019,-0.004,0.111,-0.008,-0.056,-0.162,-0.006,-0.013,-0.064
RPTOR (UniProt Q8N122),-0.005,-0.035,-0.041,-0.016,0.011,-0.057,0.014,0.047,0.006,-0.041
RABEPK (UniProt Q7Z6M1),-0.003,0.005,0.005,-0.01,0.012,0.004,0.007,-0.018,0.013,0.002
RIOK3 (UniProt O14730),0.017,-0.027,-0.05,-0.076,0.002,-0.063,0.008,0.01,0.009,0.014
RBM23 isoform 2 (UniProt Q86U06),0.172,0.021,-0.004,-0.065,-0.061,-0.047,-0.168,-0.024,-0.056,0.021
RPL8 (UniProt P62917),-0.005,-0.004,0.035,-0.028,-0.013,0.222 (active),0.027,-0.019,-0.008,-0.006
RNF123 (UniProt Q5XPI4),0.012,-0.013,-0.059,0.022,0.054,-0.046,-0.006,0.04,0.019,0.01
RUFY2 isoform 1 (UniProt Q8WXA3),-0.006,0.02,,0.119,,0.047,0.177,0.007,,
RETREG2 (UniProt Q8NC44),0.363 (active),-0.135,,0.055,,-0.084,-0.076,-0.016,-0.012,-0.022
RHBDD1 (UniProt Q8TEB9),,,,,,,,,0.103,
RNF170 (UniProt Q96K19),-0.04,0,-0.008,0.043,-0.028,,-0.3,,-0.07,0.073
RNF24 isoform 2 (UniProt Q9Y225),0.105,-0.028,,0.123,,-0.139,0.034,-0.075,,0.051

Target,log2 fold change (nilotinib),log2 fold change [1],log2 fold change (dasatinib),log2 fold change [2],log2 fold change [3],log2 fold change (quisinostat),log2 fold change (tipifarnib),log2 fold change [4],log2 fold change [5],log2 fold change [6]
RAB5IF isoform 5 (UniProt Q9BUV8),-0.033,-0.033,-0.108,-0.003,0.06,,-0.189,,0.026,-0.096
SAMD4A (UniProt Q9UPU9),,,-0.228,,-0.005,-0.069,,0.058,-0.023,0.012
SEMA4G isoform 2 (UniProt Q9NTN9),,,0.006,,0.235,0.074,,0.085,,0.077
RFNG (UniProt Q9Y644),0.184,0.054,,-0.078,,,-0.048,,,
S100A6 (UniProt P06703),,,0.774 (active),,-0.063,0.001,,-0.078,-0.063,0.026
RNF17 (UniProt Q9BXT8),,,-0.055,,0.061,0.142,,0.054,0.046,0.043
RLIM (UniProt Q9NVW2),,,,,,-0.748 (active),,0.233,,
RECQL4 (UniProt O94761),0.051,0.102,-0.007,-0.063,-0.019,-0.094,0.024,0.023,,0.017
ROCK1 (UniProt Q13464),-0.013,-0.001,-0.004,0.006,0.011,-0.01,0.001,,0.009,0.013
"RNASEH2B, A0A1B0GUE7",-0.01,0.037,,0.211,,,0.067,,0.035,
ROBO2 isoform 3 (UniProt Q9HCK4),,,,,,0.052,,0.009,0.043,0.005
RYR1 (UniProt P21817),,,-0.032,,-0.061,-0.392 (active),,0.046,0.029,0.003
SERAC1 (UniProt Q96JX3),0.085,-0.133,-0.152,-0.029,0.052,,0.033,,,-0.023
RBM4 isoform 3 (UniProt Q9BWF3),,,,,,-0.094,,0.06,,
SCNM1 (UniProt Q9BWG6),-0.078,-0.045,0.122,-0.091,0.015,-0.061,0.045,0.06,-0.104,-0.106
SEC61G (UniProt P60059),-0.007,-0.061,0,0.089,-0.033,-0.045,0.134,-0.01,0.023,0.053
RNF2 (UniProt Q99496),0.026,-0.047,-0.07,0.027,-0.025,0.154,-0.124,-0.015,,-0.05
